D2 PAM-1 – positive allosteric modulators of human D2 dopamine receptor. HEK293 T-REx D2, calcium flux, EC20 dopamine potentiation. potentiation, % at 10 µM. 0.34% of 340,000 active;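 active = potentiation over 3 SD above the plate norm, cut at about 30% in these data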; also: 0% is about no effect
Target sequence (P14416 whole entry, looked up): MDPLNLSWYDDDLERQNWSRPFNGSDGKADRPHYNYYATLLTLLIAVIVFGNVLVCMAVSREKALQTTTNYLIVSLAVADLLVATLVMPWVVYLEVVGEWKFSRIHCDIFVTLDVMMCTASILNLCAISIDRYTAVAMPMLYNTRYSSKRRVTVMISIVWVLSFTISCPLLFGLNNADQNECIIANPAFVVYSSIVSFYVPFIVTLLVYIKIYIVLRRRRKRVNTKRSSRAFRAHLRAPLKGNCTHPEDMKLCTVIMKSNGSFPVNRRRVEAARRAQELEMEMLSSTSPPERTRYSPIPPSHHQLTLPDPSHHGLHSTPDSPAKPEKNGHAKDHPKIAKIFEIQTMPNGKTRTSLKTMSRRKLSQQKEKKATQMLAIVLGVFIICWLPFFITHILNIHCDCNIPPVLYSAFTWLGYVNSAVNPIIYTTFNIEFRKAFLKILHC
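Potentiation of an EC20 dopamine calcium response is measured in a force-coupled, tetracycline-inducible Hek293 Trex D2 line. Compound-only kinetic reads over 180 s flag agonists before dopamine addition.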
D2 antagonist – D2 dopamine receptor (human) antagonism | P14416 | HEK293 TREx D2 cells, calcium flux, dopamine EC80 | inhibition, % at 10 µM | 2% of 340,000 active | AID 485344; in the data active = inhibition above about 30%; inactive = below that, where a call was filed; also: 0% is about no effect
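HEK293 T-REx D2 cells, tet-induced, calcium dye no-wash. Cpd pintool add, 180 s kinetic, then EC80 DA, 180 s kinetic. Ca flux read.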
D2 ag-1 – agonists of human D2 dopamine receptor (beta-arrestin); 0.084% of 360,000 active; AID 624465; activation, % (concentration not given with the values); P14416; DiscoveRx PathHunter D2 beta-arrestin, luminescence, 90 min; 100% = 57 uM dopamine signal; in the data active = activation above about 40%
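Agonist mode: compounds alone added to overnight-plated D2 PathHunter cells for 90 min at 37 C, with 57 uM final dopamine (EC100) defining full response. Beta-arrestin recruitment detected by chemiluminescent reagent, read after 1 h at ambient temperature.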
D2 ag-2 – D2 dopamine receptor (human) agonism. activation, % at 2 µM. AID 485358. 0.53% of 340,000 active. HEK293 T-REx D2 cells, calcium flux agonist mode. P14416;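 active = activation over 3 SD above normal in the single-dose calcium agonist read, cut at about 30% in these data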; also: 0% is about no effect
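Tetracycline-induced HEK293 Trex cells with D2 receptor force-coupled to calcium signaling, plated overnight at 30 C and loaded with no-wash calcium dye. Calcium flux read kinetically for 180 s after compound addition; responses flag agonists.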
D2 PAM-2 – positive allosteric modulators of human D2 dopamine receptor | P14416 | DiscoveRx D2 beta-arrestin cells, luminescence, 90 min; 100% = 57 uM dopamine signal | potentiation, % (test concentration not listed) | 0.23% of 360,000 active | AID 624464; in the data active = potentiation above about 50%
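D2 cells co-treated with compound plus 50 nM dopamine (EC20) for 90 min at 37 deg C to detect potentiation. Beta-arrestin recruitment was read as enzyme-fragment luminescence after 1 h at ambient temperature. Full response was set by 57 uM dopamine.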
Numbers without * were called inactive; · = no result shown. Rows were chosen to be rich in hits. Some 2.4% of all compounds tested hit in one or more screens of this group.

SMILES | D2 PAM-1 | D2 antagonist | D2 ag-1 | D2 ag-2 | D2 PAM-2
O=C(COc1ccc(S(=O)(=O)NC2CCCCC2)cc1Cl)NCC1CCCO1 (stereo unspecified) | 8.9 | -20.0 | -2.7 | -1.4 | -8.5
CCN(CCC(=O)Nc1cc([N+](=O)[O-])ccc1OC)Cc1ccccc1 | -24.7 | 78.9* | -1.3 | 1.4 | -38.7
Cc1c(NC(=O)c2cccc(NC(=O)Cc3ccc(Cl)cc3)c2)c(=O)n(-c2ccccc2)n1C | 0.7 | 32.7* | -1.6 | 0.4 | -1.0
Cc1ccc(S(=O)(=O)Nc2cc3c(C(=O)Nc4ccccc4)c(C)oc3c3ccccc23)cc1 | -3.4 | -0.3 | 13.0 | 1.3 | 83.9*
O=C1CSC(c2ccccc2)N1CC12CC3CC(CC(O)(C3)C1)C2 (stereo unspecified) | 7.1 | 37.5* | -1.6 | 0.4 | 6.6
Cc1ccccc1C(=O)NCCNc1ccc([N+](=O)[O-])cc1 | -0.4 | 32.8* | -4.5 | -0.2 | -5.8
COc1ccc(NC(=S)NCCc2ccccc2)c(C)c1 | -3.0 | 1.1 | -1.8 | -0.7 | 3.3
Cc1nc2nc(NC(=O)c3ccc(C(C)(C)C)cc3)[nH]n2c(=O)c1C | -4.9 | · | · | 1.4 | ·
COCCn1nnnc1SCC(=O)N1CCCCC1 | -6.7 | 34.2* | -3.2 | 0.5 | -6.3
NC(=O)c1ccc(N2CCN(c3ccccc3O)CC2)c([N+](=O)[O-])c1 | 17.0 | -17.4 | 5.8 | -1.2 | 3.5
COc1cc(OC)c(C(=O)NCc2nc(-c3ccccc3)no2)cc1OC | 8.5 | · | · | 0.3 | ·
CNC(=O)c1c(NC(=O)c2ccc(S(=O)(=O)N(C)c3ccccc3)cc2)sc2c1CCN(C(C)C)C2 | -2.6 | 19.2 | -2.1 | 84.4* | 15.2
CCCc1cc(=O)[nH]c(SC(C)C(=O)N2c3ccccc3CC2C)n1 (stereo unspecified) | -29.4 | 44.0* | 5.8 | -0.3 | 11.3
COc1cccc(OC)c1OCCN1CCCC1 | -11.1 | -13.1 | -2.0 | -1.5 | -6.0
O=C(NNC(=O)c1cccs1)c1ccc([N+](=O)[O-])cc1 | 2.1 | 61.3* | -3.2 | 1.0 | -9.2
N#Cc1nc(/C=C/c2ccc(F)cc2)oc1N1CCCCCC1 | 12.4 | · | · | -1.0 | ·
COc1cccc2cc(C(=O)Nc3ccc(CC(=O)O)cc3)c(=O)oc12 | -2.4 | · | · | -0.2 | ·
CCOC(=O)N1CCN(CCC(=O)Nc2ccc(OC)cc2OC)CC1 | -16.0 | 36.4* | -0.6 | 34.4* | -33.0
C=C(C)C(=O)Nc1cccc(C2=NOC3(C2)C[C@H](C(N)=O)N(C(=O)COc2ccc(Cl)cc2)C3)c1 (stereo partly specified) | -1.5 | 35.0* | 1.8 | -0.5 | -11.6
Cc1cc(Cl)c2oc(C(=O)N3CCOCC3)c(C)c2c1 | · | · | -1.9 | · | -7.1
Cc1ccc([N+](=O)[O-])c(OCCCN2CCC(Cc3ccccc3)CC2)c1 | · | · | 1.9 | · | -8.2
CCc1ccc(C(C)NC(=S)NC2CCCCC2)cc1 (stereo unspecified) | 10.9 | 48.2* | -4.7 | 0.8 | -13.4
COc1ccc(S(=O)(=O)NCCc2csc3nc(-c4ccc(Cl)cc4)nn23)cc1C | -7.1 | · | · | 1.8 | ·
COCCSc1ccccc1C(=O)N1CCN(c2ccccc2OC)CC1 | 3.7 | 38.1* | -2.4 | 2.1 | 0.2
Cc1cccc(CCNC(=O)c2sc3nc4n(c(=O)c3c2C)CCCC4)c1 | · | · | · | 4.3 | ·
SMILES | D2 PAM-1 | D2 antagonist | D2 ag-1 | D2 ag-2 | D2 PAM-2
COc1ccc(-c2nc3sc(CCNC(=O)C(=O)Nc4ccccc4C#N)c(C)n3n2)cc1 | 12.9 | · | · | -0.4 | ·
CN(CC(=O)Nc1cccc(C#N)c1)Cc1ccc(Cl)cc1 | -11.4 | 68.3* | 2.6 | -0.5 | -30.8
O=C(OCC(=O)N1CCCC1)c1c[nH]c2ccccc12 | 5.5 | 2.9 | -3.8 | -0.2 | -0.2
CCc1cccc(NC(=O)C(Cc2ccccc2)NS(=O)(=O)c2ccc3c(c2)c(=O)n(C)c(=O)n3C)c1 (stereo unspecified) | 4.0 | · | · | 0.4 | ·
CCC(C)c1ccc(S(=O)(=O)N2CCN(CC(O)COCC3CCCO3)CC2)cc1 (stereo unspecified) | -8.6 | 33.2* | -4.4 | -0.5 | -9.4
Cc1c(NS(=O)(=O)c2cccc(C(=O)N3CCCC3)c2)c(=O)n(-c2ccccc2)n1C | · | · | 2.2 | · | -21.5
CCOC(=O)c1ccc[n+](CC(=O)Nc2cc(C(F)(F)F)ccc2Cl)c1 | -9.4 | 52.5* | -3.4 | 0.0 | -15.0
